From PubChem BioAssay (NCI)
About 79,000 compounds went through this panel and 15% of them were active in at least one assay; those are over-represented in the sample as a whole. Calls of active or inactive are those of the source. Cut-off read from the data, not from the text of the source: active = growth inhibition above about 70%; inactive = the rest.

Assay: NCI Yeast Anticancer Drug Screen. Data for the wt1 strain (AID 149);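 note: 0% = growth of vehicle-treated wt1 cultures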
Settings: S. cerevisiae wt1 strain (SPY 50644) growth inhibition; at 33.0 µM; hits give high values
Method in brief: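 Measured: growth of wt1 yeast under compound versus vehicle treatment, reported as inhibition.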
With `S=C(S)NN1CCOCC1` the growth inhibition was 51% (inactive).
In the case of `COc1cc2c3c(cccc3c1)C(=O)N(CCN(C)C)C2=O`, the growth inhibition is reported as -1% (inactive).
With `COC(=O)C1=C(C)NC(C)=C(C(=O)OCCCN2CCC(c3ccccc3)(c3ccccc3)CC2)C1c1cccc([N+](=O)[O-])c1` (stereo not given) the growth inhibition was 98% (active).
For `c1ccc2c(c1)Oc1cccc3cccc-2c13`, the growth inhibition was 3% (inactive).
With `CN(C)CCOc1ccc2c(c1)C/C(=C/c1ncc([N+](=O)[O-])n1C)C2=O` the growth inhibition was 21% (inactive).
For `Cc1ccc(CCC2=CCCc3c2ccc2ccccc32)cc1`, the growth inhibition was -8% (inactive).
With `CNC(=O)OCc1c(COC(=O)NC)c(-c2ccc(Cl)c(Cl)c2)n2c1CCC2` the growth inhibition was 71% (active).
In the case of `Clc1ccccc1C1OC1c1ccccc1Cl` (stereo not given), the growth inhibition is reported as -52% (inactive).
For `O=[N+]([O-])c1cc(CCl)ccc1CCl`, the growth inhibition was 93% (active).
With `O=C1C=CC(=O)c2c(O)c(Nc3ccc(OC(F)(F)F)cc3)c(Cl)c(O)c21` the growth inhibition was 50% (inactive).
In the case of `S=c1[nH]nc(Nc2ccc(Cl)cc2)s1`, the growth inhibition is reported as 36% (inactive).
In the case of `Cn1ccnc1Oc1ccc(Cl)cc1`, the growth inhibition is reported as 50% (inactive).
In the case of `BrCc1cccc2ccc3cccc(CBr)c3c12`, the growth inhibition is reported as -8% (inactive).
In the case of `O=C1c2ccccc2-c2nc3ccccc3nc21`, the growth inhibition is reported as 33% (inactive).
In the case of `CCCCCCCCCCCCCCCCCCNC`, the growth inhibition is reported as 15% (inactive).
With `Oc1ccc(NCn2c(=S)sc3ccccc32)cc1` the growth inhibition was 29% (inactive).
With `O=C1C2CC[C@@H]3C(=O)C(Cl)(Cl)[C@@H]3CCC2C1(Cl)Cl` (stereo not given in full) the growth inhibition was 9% (inactive).
In the case of `CC[n+]1ccc2c(C)c3[nH]c4ccc(O)cc4c3c(C)c2c1`, the growth inhibition is reported as 9% (inactive).
In the case of `Cc1ccc(-n2cc(-c3ccc(Cl)cc3)c(C#N)c2N)cc1`, the growth inhibition is reported as -2% (inactive).
With `CC(=O)[O][Bi]([c]1ccccc1)[c]1ccccc1` the growth inhibition was 90% (active).
In the case of `CC1=C(SCCO)C(=O)c2ccccc2C1=O`, the growth inhibition is reported as 4% (inactive).
With `C/C(=N\O)C1CC2C=C(C#N)C1N(Cc1ccccc1)C2` (stereo not given) the growth inhibition was -1% (inactive).
In the case of `CC(Br)C(=O)c1ccc2cc(Br)c3ccccc3c2c1` (stereo not given), the growth inhibition is reported as -5% (inactive).
With `Nc1nc(-c2cccnc2)cc(-c2cc(-c3cccnc3)nc(N)n2)n1` the growth inhibition was -2% (inactive).
For `CC(C)=CC(=O)O[C@@H]1CC(C)(C)CC2C3=CCC4[C@]56CC[C@](O)(OC5)C(C)(C)C6CC[C@@]4(C)C3(C)CC[C@]21C(=O)O` (stereo not given in full), the growth inhibition was 93% (active).
In the case of `CCC(C)COC(=O)c1ccc(N=Cc2ccc(C=Nc3ccc(C(=O)OCC(C)CC)cc3)cc2)cc1` (stereo not given), the growth inhibition is reported as -1% (inactive).
With `Oc1cccc2c(Cl)ccnc12` the growth inhibition was 97% (active).
For `O=C(O)c1cccc(-c2c3ccc(=O)cc-3oc3cc(O)ccc23)c1`, the growth inhibition was 77% (active).
In the case of `CN(CCc1ccccn1)c1ccc2c(c1)Cc1ccccc1-2`, the growth inhibition is reported as 5% (inactive).
In the case of `Cc1cc(S(=O)(=O)/N=C(/NN)NNc2cccc(C(F)(F)F)n2)c(S)cc1Cl`, the growth inhibition is reported as -7% (inactive).
For `O=C1C2C(C(=O)N1c1ccc(OCc3ccccc3)cc1)C1c3ccccc3C2C2CCCCN21` (stereo not given), the growth inhibition was -10% (inactive).
With `Nc1ccccc1CC(O)C(=O)O` (stereo not given) the growth inhibition was 42% (inactive).
For `O=C(O)C1CCCCC1c1c2ccc(=O)c(O)c-2oc2c(O)c(O)ccc12` (stereo not given), the growth inhibition was 32% (inactive).
For `Cc1ccc2ccc(O)cc2c1`, the growth inhibition was -11% (inactive).
For `O=C1C(=O)c2ccccc2C=C1[N+](=O)[O-]`, the growth inhibition was 15% (inactive).
With `COC(=O)c1ccc(NCC2=CC(=O)C=CC2=O)cc1O` the growth inhibition was 97% (active).
In the case of `C(CCSC1=NCCN1)CSC1=NCCN1` (tested in a mixture with another compound), the growth inhibition is reported as 99% (active).
With `N#Cc1c(N)[nH]c2ccc(Sc3ccccc3)cc12` the growth inhibition was 82% (active).
For `CCNc1nnc(CSc2nc(-c3ccccc3)c(-c3ccccc3)[nH]2)s1`, the growth inhibition was 81% (active).
With `CC[C@@]1(O)C(=O)OCc2c1cc1n(c2=O)Cc2cc3c(N)cccc3nc2-1` the growth inhibition was 8% (inactive).

Same assay, conditions: S. cerevisiae wt1 strain (SPY 50644) growth inhibition; at 100.0 µM; hits give high values
For `S=C(S)NN1CCOCC1`, the growth inhibition was 60% (inactive).
For `COc1cc2c3c(cccc3c1)C(=O)N(CCN(C)C)C2=O`, the growth inhibition was 2% (inactive).
For `COC(=O)C1=C(C)NC(C)=C(C(=O)OCCCN2CCC(c3ccccc3)(c3ccccc3)CC2)C1c1cccc([N+](=O)[O-])c1` (stereo not given), the growth inhibition was 94% (active).
In the case of `c1ccc2c(c1)Oc1cccc3cccc-2c13`, the growth inhibition is reported as 10% (inactive).
With `CN(C)CCOc1ccc2c(c1)C/C(=C/c1ncc([N+](=O)[O-])n1C)C2=O` the growth inhibition was 39% (inactive).
With `Cc1ccc(CCC2=CCCc3c2ccc2ccccc32)cc1` the growth inhibition was -9% (inactive).
In the case of `CNC(=O)OCc1c(COC(=O)NC)c(-c2ccc(Cl)c(Cl)c2)n2c1CCC2`, the growth inhibition is reported as 98% (active).
In the case of `Clc1ccccc1C1OC1c1ccccc1Cl` (stereo not given), the growth inhibition is reported as -26% (inactive).
For `O=[N+]([O-])c1cc(CCl)ccc1CCl`, the growth inhibition was 97% (active).
In the case of `O=C1C=CC(=O)c2c(O)c(Nc3ccc(OC(F)(F)F)cc3)c(Cl)c(O)c21`, the growth inhibition is reported as 94% (active).
In the case of `S=c1[nH]nc(Nc2ccc(Cl)cc2)s1`, the growth inhibition is reported as 89% (active).
In the case of `Cn1ccnc1Oc1ccc(Cl)cc1`, the growth inhibition is reported as 97% (active).
For `BrCc1cccc2ccc3cccc(CBr)c3c12`, the growth inhibition was -7% (inactive).
For `O=C1c2ccccc2-c2nc3ccccc3nc21`, the growth inhibition was 66% (inactive).
With `CCCCCCCCCCCCCCCCCCNC` the growth inhibition was 86% (active).
With `Oc1ccc(NCn2c(=S)sc3ccccc32)cc1` the growth inhibition was 97% (active).
With `O=C1C2CC[C@@H]3C(=O)C(Cl)(Cl)[C@@H]3CCC2C1(Cl)Cl` (stereo not given in full) the growth inhibition was 12% (inactive).
For `CC[n+]1ccc2c(C)c3[nH]c4ccc(O)cc4c3c(C)c2c1`, the growth inhibition was 14% (inactive).
For `Cc1ccc(-n2cc(-c3ccc(Cl)cc3)c(C#N)c2N)cc1`, the growth inhibition was -3% (inactive).
In the case of `CC(=O)[O][Bi]([c]1ccccc1)[c]1ccccc1`, the growth inhibition is reported as 94% (active).
In the case of `CC1=C(SCCO)C(=O)c2ccccc2C1=O`, the growth inhibition is reported as 4% (inactive).
For `C/C(=N\O)C1CC2C=C(C#N)C1N(Cc1ccccc1)C2` (stereo not given), the growth inhibition was -1% (inactive).
With `CC(Br)C(=O)c1ccc2cc(Br)c3ccccc3c2c1` (stereo not given) the growth inhibition was -3% (inactive).
In the case of `Nc1nc(-c2cccnc2)cc(-c2cc(-c3cccnc3)nc(N)n2)n1`, the growth inhibition is reported as -2% (inactive).
In the case of `CC(C)=CC(=O)O[C@@H]1CC(C)(C)CC2C3=CCC4[C@]56CC[C@](O)(OC5)C(C)(C)C6CC[C@@]4(C)C3(C)CC[C@]21C(=O)O` (stereo not given in full), the growth inhibition is reported as 92% (active).
With `CCC(C)COC(=O)c1ccc(N=Cc2ccc(C=Nc3ccc(C(=O)OCC(C)CC)cc3)cc2)cc1` (stereo not given) the growth inhibition was 3% (inactive).
For `Oc1cccc2c(Cl)ccnc12`, the growth inhibition was 99% (active).
For `O=C(O)c1cccc(-c2c3ccc(=O)cc-3oc3cc(O)ccc23)c1`, the growth inhibition was 96% (active).
With `CN(CCc1ccccn1)c1ccc2c(c1)Cc1ccccc1-2` the growth inhibition was 2% (inactive).
For `Cc1cc(S(=O)(=O)/N=C(/NN)NNc2cccc(C(F)(F)F)n2)c(S)cc1Cl`, the growth inhibition was 10% (inactive).
In the case of `O=C1C2C(C(=O)N1c1ccc(OCc3ccccc3)cc1)C1c3ccccc3C2C2CCCCN21` (stereo not given), the growth inhibition is reported as 75% (active).
For `Nc1ccccc1CC(O)C(=O)O` (stereo not given), the growth inhibition was 90% (active).
For `O=C(O)C1CCCCC1c1c2ccc(=O)c(O)c-2oc2c(O)c(O)ccc12` (stereo not given), the growth inhibition was 82% (active).
In the case of `Cc1ccc2ccc(O)cc2c1`, the growth inhibition is reported as 71% (active).
In the case of `O=C1C(=O)c2ccccc2C=C1[N+](=O)[O-]`, the growth inhibition is reported as 26% (inactive).
For `COC(=O)c1ccc(NCC2=CC(=O)C=CC2=O)cc1O`, the growth inhibition was 93% (active).
With `C(CCSC1=NCCN1)CSC1=NCCN1` (tested in a mixture with another compound) the growth inhibition was 99% (active).
In the case of `N#Cc1c(N)[nH]c2ccc(Sc3ccccc3)cc12`, the growth inhibition is reported as 93% (active).
For `CCNc1nnc(CSc2nc(-c3ccccc3)c(-c3ccccc3)[nH]2)s1`, the growth inhibition was 77% (active).
In the case of `CC[C@@]1(O)C(=O)OCc2c1cc1n(c2=O)Cc2cc3c(N)cccc3nc2-1`, the growth inhibition is reported as -1% (inactive).
